Screening results as filed in PubChem BioAssay.
The full list was thinned out, with hits kept by preference.
LmPK inhibitor = LmPK (Leishmania mexicana) enzyme inhibition. Q27686. purified LmPK, Kinase-Glo ATP luminescence, 1 h. Potency, µM (highest dose often 57.5 µM), inactives show at the top dose activity change, negative = inhibition, most hits filed as inhibitors. hit rate 0.37% among 290,000. AID 1721; further: potency means the concentration at half of the fitted maximal effect; on the % scale 0 is the no-effect control and ±100 the full control effect
Target sequence (Q27686 whole entry, looked up): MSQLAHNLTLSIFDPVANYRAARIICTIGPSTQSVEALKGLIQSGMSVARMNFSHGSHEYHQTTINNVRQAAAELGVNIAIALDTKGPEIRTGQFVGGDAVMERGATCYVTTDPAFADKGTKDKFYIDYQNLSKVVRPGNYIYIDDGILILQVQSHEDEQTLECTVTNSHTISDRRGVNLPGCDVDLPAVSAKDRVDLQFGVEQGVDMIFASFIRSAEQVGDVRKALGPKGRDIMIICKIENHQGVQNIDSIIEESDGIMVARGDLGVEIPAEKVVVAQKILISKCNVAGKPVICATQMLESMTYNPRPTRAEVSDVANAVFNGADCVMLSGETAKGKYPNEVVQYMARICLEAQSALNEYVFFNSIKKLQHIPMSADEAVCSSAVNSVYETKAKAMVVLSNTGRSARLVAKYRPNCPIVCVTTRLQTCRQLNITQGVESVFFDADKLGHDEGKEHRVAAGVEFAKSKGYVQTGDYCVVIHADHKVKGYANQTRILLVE
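qHTS format; LmPK 0.1 nM; substrates PEP 0.5 mM and ADP 0.1 mM. One-hour room-temperature incubation, then coupled luciferase luminescence; 0.5 nM enzyme wells mark activation.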
NS1 inh = inhibitors of influenza NS1 protein function. Potency, µM (highest dose often 46.1 µM), for the others: top-dose activity, positive = more growth. hit rate 0.4% among 270,000; calls by dose curve; further: potency means the concentration at half of the fitted maximal effect; actives are rising curves; nearly all actives have a fitted effect of over 50% in size
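Read-out: OD600 growth recovery of NS1-expressing budding yeast. Cells grown overnight at 30C in -URA glucose medium, washed, resuspended and diluted 1:100 in 2% galactose assay medium, pH 6.0. Same strain lacking NS1 served as positive control.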
Shiga inhibitor = Shiga toxin inhibition; Vero cells, Shiga toxin protein synthesis inhibition reporter; inhibition, % at 38.7 µM; hit rate 9.2% among 290,000; AID 2315; in the data active means inhibition mostly above about 28%, no sharp cut-off; inactive means mostly below about 43%; further: 0% is about no effect
CHX counter = counter-screen for Shiga toxin inhibitors: cycloheximide protein synthesis inhibition. cell reporter, cycloheximide protein synthesis inhibition counterscreen. hit rate 12% among 300,000. AID 2314. max response, %; in the data active means max response mostly above about 13%, no sharp cut-off; inactive means mostly below about 14%; further: read at 38.3 µM for the half of the compounds with a filed dose; 0% is about no effect
SARS PLpro yeast = SARS-CoV PLP inhibition in yeast; hit rate 0.19% among 330,000; Potency, µM (titrated, usually from 32.9 µM), for inactives: at the highest dose activity, positive = growth rescue, hits mostly activators; AID 485353; S. cerevisiae expressing SARS-CoV PLpro, growth rescue; calls by dose curve; further: potency means the concentration at half of the fitted maximal effect; 0% is about no effect; nearly all actives have a fitted effect of over 55% in size
Tb PYK inh = blocks Trypanosoma brucei pyruvate kinase; Q57TT1; TbPYK enzyme, Kinase-Glo Plus ATP luminescence, 45 min; Potency, µM (doses to about 76.8 µM), inactives show at the top dose activity, negative = inhibition, hits mostly inhibitors; hit rate 0.12% among 410,000; further: potency means the concentration at half of the fitted maximal effect; on the % scale 0 is the no-effect control and ±100 the full control effect; nearly all actives have a fitted effect of over 50% in size
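T. brucei PYK with substrate was exposed to pin-transferred compounds across a concentration series, then started with 130 uM ADP (final). After 45 min at room temperature, Kinase-Glo Plus luminescence was read, normalized and curve-fitted.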
* hit, by the source's call; ? = inconclusive; nt = no result given; + = active, no number; [ ] = another dose, or the depositor's remark. Unless noted, the call rests on the fitted dose curve; in most records, active means well fitted curve in the direction sought with a large enough effect; inconclusive means small, poorly fitted or top-dose-only effect, or another doubt; inactive means no such curve, though single readings can be large; an effect the other way counts as inactive or inconclusive.

SMILES	LmPK inhibitor	NS1 inh	Shiga inhibitor	CHX counter	SARS PLpro yeast	Tb PYK inh
O=C(CCc1ccccc1)NC(=S)Nc1cccc(C(=O)O)c1	5%	?	103*	58*	5%	1%
OC1OC[C@@H](O)[C@H](O)[C@@H]1O (some centres undefined)	nt	nt	nt	nt	nt	3%
CCCN1CCN(CCCNC(=O)c2ccc3nc(N4CCC(C)CC4)sc3c2)CC1	-7%	-7%	47*	33*	-7%	-21%
N/C(=N\OC(=O)c1ccc(Cl)cc1[N+](=O)[O-])c1cccnc1	0%	-6%	56*	44*	-3%	-8%
CCCSc1nnc(NC(=O)c2cc(=O)c3ccccc3o2)s1	nt	nt	nt	nt	nt	3%
CCOC(=O)[C@H]1[C@H]2COc3ccc(Cl)cc3[C@@H]2N2C(=O)CN(Cc3ccccc3)C(=O)[C@@]12C	nt	nt	nt	nt	8.9µM*	1%
COc1ccc(SCC(Cc2ccccc2)N2CCN(CCc3ccccc3)CCC2=O)cc1 (centres undefined)	nt	nt	-2	1	nt	nt
COc1ccc(NC(=O)c2sc3nc4c(cc3c2N)CCCCCC4)cc1	nt	nt	nt	nt	nt	-1%
COc1cc(OC)c(-c2nnc(-c3ccc(OC)c(OC)c3OC)o2)cc1OC	6%	16%	-11	-1	-6%	1%
COc1ccccc1-c1nnc(SCC(=O)O)n1-c1ccccc1	-1%	2%	2	-2	0%	-15%
Cc1cccc(NC(=O)c2c(C)nc3ccccn23)c1	-3%	-6%	80*	29*	-3%	-2%
O=C(CCl)Nc1ccccc1C(=O)Nc1ccc2c(c1)OCO2	8%	-5%	41*	57*	-3%	2%
C(=N\Nc1nc2ccccc2[nH]1)/c1c[nH]c2ccccc12	-4%	11%	67*	54*	17%	-10%
Nc1c(C(=O)c2ccc(F)cc2)oc2ccccc12	-2%	-12%	44*	38*	-1%	1%
COC(=O)CN(C)C(=O)c1cccc(OC2CCN(S(=O)(=O)N(C)C)CC2)c1	0%	13%	2	3	3%	-14%
Nc1ccc(-c2nc3ccccc3[nH]2)cc1	?	-13%	102*	33*	0%	-8%
CCn1c(Cc2cccn2C)nnc1SCC(=O)c1ccc(C)cc1	2%	-4%	129*	35*	-7%	-7%
Cc1cc(C)n(-c2nc(NCC3CCCO3)c3c4c(sc3n2)COC(C)(C)C4)n1 (centres undefined)	-1%	-87%	46	28*	22%	-10%
CC(=C/c1ccccc1)/C=C1/SC(N2CCOCC2)=NC1=O	-5%	-144%	30*	23*	-10%	-1%
O=C(CCCOc1ccc(Cl)cc1Cl)Nc1ccccc1C(=O)O	-4%	-2%	84*	42*	2%	-4%
O=C(CSc1nc2ccccc2[nH]1)N1CCCCC1	-13%	3%	63*	47*	0%	2%
C=C(C)CSc1nc2ccccc2[nH]1	-14%	1%	59*	29*	-20%	-5%
CCOc1c(OC(C)=O)ccc(/C=C/c2ccc3cccc(OC(C)=O)c3n2)c1[N+](=O)[O-]	0%	-58%	+	43*	1%	-20%
CSc1ncc(C(=O)Nc2ccc(Br)cn2)c(C)n1	6%	3%	56*	23*	0%	4%
Cn1c(=O)cc(SCC(=O)N2CCN(c3ccccc3F)CC2)c2cc(Cl)ccc21	nt	nt	nt	nt	nt	1%
SMILES	LmPK inhibitor	NS1 inh	Shiga inhibitor	CHX counter	SARS PLpro yeast	Tb PYK inh
CCNC(=O)c1cnc2c(-c3ccccc3)c(C)nn2c1C	nt	nt	nt	nt	nt	-3%
Cc1ccnc(NC(=O)Nc2ccc(F)cc2)c1	-10%	-10%	69*	35*	-1%	1%
O=C(COC(=O)C12CC3CC(CC(C3)C1)C2)Nc1ccccc1F	-1%	-15%	13	19*	-33%	-1%
Cc1cc(OCC(=O)N2CCOCC2)ccc1[N+](=O)[O-]	0%	4%	58*	25*	0%	-3%
CCc1ccc(NC(=O)C(=O)NCCc2csc(-c3ccc(C(F)(F)F)cc3)n2)cc1	nt	nt	nt	nt	nt	0%
CN(CCC1CCCCO1)C(=O)CCc1nnc(CCc2ccccc2)o1 (centres undefined)	1%	9%	47*	32*	2%	-1%
CC(=O)Nc1ccc(C(=O)N/N=C/c2ccc(F)cc2)cc1	2%	nt	-3	4	4%	1%
COc1cccc(C2CC(=O)Nc3cc(C)c(C)cc32)c1 (centres undefined)	nt	nt	nt	nt	nt	-7%
